Measured values: PubChem BioAssay (NCI)
This is part of a sample that, as a whole, favours compounds with a hit. Of some 79,000 tested, about 15% had one in any assay. Active and inactive are the calls of the source. Cut-off read from the data, not from the text of the source: active = growth inhibition above about 70%; inactive = the rest.

Experiments:
[1] = NCI Yeast Anticancer Drug Screen. Data for the rad50 strain (AID 155);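 note: 0% = growth of vehicle-only cultures of the same strain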; settings: S. cerevisiae rad50 strain growth inhibition; at 50.0 µM; active compounds read high
In short: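 Relative growth inhibition (compound vs vehicle) was measured in yeast with a defined repair-gene alteration.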

[2] = NCI Yeast Anticancer Drug Screen. Data for the mec2-1 strain (AID 157); settings: S. cerevisiae mec2-1 strain, at 50.0 µM, active compounds read high
In short: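 mec2-1 yeast strain, carrying an alteration in DNA damage repair or cell cycle control, was exposed to compounds; growth inhibition was measured relative to vehicle-treated controls.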

[3] = NCI Yeast Anticancer Drug Screen. Data for the sgs1 mgt1 strain (AID 161);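 note: 0% = growth of cultures given vehicle only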; settings: S. cerevisiae sgs1 mgt1 strain, at 50.0 µM, active compounds read high
In short: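 Yeast cells carrying a defined DNA-repair defect were exposed to test compounds. Growth inhibition was measured relative to vehicle-treated controls.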

[4] = NCI Yeast Anticancer Drug Screen. Data for the cln2 rad14 strain (AID 165);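 note: 0% = growth equal to vehicle treated cultures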; settings: S. cerevisiae cln2 rad14 strain, at 50.0 µM, active compounds read high
In short: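 Yeast carrying cln2 and rad14 alterations (cell cycle control and DNA damage repair) were exposed to compounds. Growth inhibition was measured against vehicle-treated controls.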

[5] = NCI Yeast Anticancer Drug Screen. Data for the bub3 strain (AID 167); settings: S. cerevisiae bub3 mutant strain, at 50.0 µM, active compounds read high
In short: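 Screening used yeast with an engineered genetic alteration affecting cell cycle control. Compound-exposed cultures were compared with vehicle cultures, and reduced growth was taken as inhibition.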

[6] = NCI Yeast Anticancer Drug Screen. Data for the mlh1 rad18 strain (AID 175); settings: S. cerevisiae mlh1 rad18 strain growth inhibition; at 50.0 µM; active compounds read high
In short: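 Growth inhibition of the yeast strain was measured after compound exposure and expressed relative to vehicle-treated controls. The strain carries defined defects in DNA damage repair.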

Measured: growth inhibition

CCCCCC1(C=O)C(=O)NC(=O)N1C (stereo not given)
inactive: [1] 2.25% | [2] -5.45% | [3] -1.45% | [4] -0.45% | [5] -0.05% | [6] -8.2%

O=S1(=O)NC(=NC2CCCC2)c2ccccc21
inactive: [1] 0.7% | [2] -12.4% | [3] -3.55% | [4] -35.8% | [5] -7.75% | [6] 1.15%

O=C(O)Cc1ccc2ccccc2c1
inactive: [1] 6.3% | [2] 13.2% | [3] 20.6% | [4] 3.6% | [5] 0.45% | [6] 48%

CC(C)(C)n1nc(C2CC2)c(Br)c1NC(=O)c1ccc(Cl)cc1
inactive: [1] -4.45% | [2] -0.95% | [3] 22.9% | [4] 0.45% | [5] 11.1% | [6] 1.7%

CCOC(=O)C(=CNc1cccc(Cl)c1)C(=O)OCC
inactive: [1] -2.8% | [2] -11.4% | [3] -18.9% | [4] -26.9% | [5] 32.2% | [6] -19.9%

CC(C)=NNS(=O)(=O)c1ccc(C)cc1
inactive: [1] -7.7% | [2] 14.6% | [3] 2.65% | [4] 7.2% | [5] -14.2% | [6] -7.55%

CCN(CCO)CC(O)Cn1cnc2c(N)ncnc21 (stereo not given)
inactive: [1] 2.35% | [2] -13.6% | [3] -18.1% | [4] 26.6% | [5] -17.3% | [6] 23.4%

Cn1ccc2c3ccsc3ccc21
inactive: [1] 21.8% | [2] 6.35% | [3] 4.55% | [4] -5.5% | [5] 4.3% | [6] 1.05%

c1ccc(COC2C3COC(O3)C(OCc3ccccc3)C2OCc2ccccc2)cc1 (stereo not given)
inactive: [1] 11.7% | [2] -1.7% | [3] 26.4% | [4] 3.2% | [5] 17.7% | [6] 22.4%

Cc1ccc(N2C(=O)CSC2=S)cc1C
inactive: [1] -1.7% | [2] -15.7% | [3] -30% | [4] -38% | [5] -29% | [6] -9.5%

O=S(=O)(c1ccc(NC(=S)NCc2ccco2)cc1)N1CCCCC1
inactive: [1] 46% | [2] 5.6% | [3] 42.1% | [4] 38.3% | [5] 28.9% | [6] 25.6%

CCOC(=O)C(C)(C)Oc1ccc(N=[N+]=[N-])cc1
inactive: [1] 13.1% | [2] 9.15% | [3] 41.5% | [4] 4.35% | [5] 5.8% | [6] 19.6%

COc1ccc2ccccc2c1
inactive: [1] -21% | [2] -30% | [3] -12.2% | [4] -23.9% | [5] 1.35% | [6] -31.6%

O=[N+]([O-])c1cccc(/C=[N+](\[O-])c2ccccc2)c1
inactive: [1] -3.45% | [2] 8.2% | [3] 13% | [4] -38.6% | [5] -16.9% | [6] 0.6%

CC(=O)OCC(OC(C)=O)C(OC(C)=O)C(C=NN(C(C)=O)S(=O)(=O)c1ccc(/C=C2\NC(=O)NC2=O)cc1)OC(C)=O (stereo not given)
inactive: [1] -4.6% | [2] -30.9% | [3] -17.9% | [4] 14% | [5] -17.8% | [6] -7.15%

Clc1ccccc1C=Nc1ccccc1
inactive: [1] 31.2% | [2] 11.9% | [3] 30.7% | [4] 20.6% | [5] 24.7% | [6] 34%

Cc1nc[nH]c(=O)c1N
inactive: [1] 0.55% | [2] -1.75% | [3] 9.2% | [4] 0.9% | [5] 7.75% | [6] -4.85%

CCC(C)CC(C)C1=NC(C)(C)CC(C)O1 (stereo not given)
inactive: [1] 3.65% | [2] -6.55% | [3] 0.75% | [4] -16.6% | [5] 0.2% | [6] 8.3%

CCOC(=O)CC1C(O)C(=O)N(C)C1c1ccccc1 (stereo not given)
inactive: [1] 21% | [2] -8.05% | [3] 1.75% | [4] 42.3% | [5] 9% | [6] -50.4%

O=[N+]([O-])c1cc(Cl)c(Cl)c(Cl)c1Cl
inactive: [1] 17.1% | [2] 3.4% | [3] -1% | [4] 14.8% | [5] 7.3% | [6] 31.4%

Cc1cccnc1C(=O)O.[Cu+2]
inactive: [1] -9.55% | [2] -0.45% | [3] -29.1% | [4] -45.2% | [5] -32.8% | [6] -7.4%

N#C/C(=C\c1ccccc1)c1cccc(Br)c1
inactive: [1] 3.9% | [2] -6.1% | [3] 17.4% | [4] -22.9% | [5] 48.1% | [6] -1%

CC(C)=CCC1=C(O)c2ccccc2C(=O)C1=O
inactive: [1] 16.6% | [2] 5.15% | [3] 14.2% | [4] 0.4% | [5] -4.25% | [6] 13.1%

C#Cc1nc(N)c2ncn(C3OC(COS(N)(=O)=O)C(O)C3O)c2n1 (stereo not given)
inactive: [1] 17.1% | [2] 32.5% | [3] 7.9% | [4] 28.4% | [5] 10.3% | [6] 10.6%

C=CCC(C(=C)C)(C(=O)OCC)C(=O)OCC
inactive: [1] -23.4% | [2] -24.6% | [3] -32.6% | [4] -6.8% | [5] -25.4% | [6] -31.9%

O=C(O)CCCCl
inactive: [1] 12.3% | [2] -7.8% | [3] 16.2% | [4] 13.7% | [5] 12.7% | [6] 26%

Cc1ccc(C(C)C)c(OC2OC(C(=O)O)C(O)C(O)C2O)c1 (stereo not given)
inactive: [1] 5.95% | [2] 13.9% | [3] -9% | [4] -33.7% | [5] 10.9% | [6] -10.4%

COC(=O)C(N)CO (stereo not given)
inactive: [1] -40.5% | [2] -27% | [3] -39.8% | [4] 4.35% | [5] -34.8% | [6] -26.1%

O=C1c2ccccc2C(=O)N1/N=[N+](\[O-])N1Cc2ccccc2C1
inactive: [1] 18.4% | [2] 27.9% | [3] 24.1% | [4] -18.2% | [5] 7.65% | [6] 28.2%

N#CCCN(CCC#N)c1ccc(/C=C2\N=C(COc3ccc(Cl)cc3Cl)OC2=O)cc1
inactive: [1] -12.9% | [2] -10% | [3] -14.8% | [4] 0.7% | [5] 6.8% | [6] -4.3%

CN(C)c1ccc(/C=N\NC(=S)Nc2ccc3cn[nH]c3c2)cc1
inactive: [1] 20.9% | [2] -10.9% | [3] -1.15% | [4] 8.1% | [5] 23.3% | [6] -9.5%

c1ccc(COc2ccc(OCc3ccccc3)cc2)cc1
inactive: [1] -1.5% | [2] 3.8% | [3] 13.1% | [4] -31.6% | [5] -10.2% | [6] 3%

CNC(=O)c1ccccc1C(=N)c1ccccc1
inactive: [1] -12.6% | [2] -5.4% | [3] -11.2% | [4] -8.05% | [5] -9.65% | [6] -8.35%

CC1C(c2ccccc2)(N(C)C)CS1(=O)=O (stereo not given)
inactive: [1] -3.15% | [2] -8.5% | [3] -6.4% | [4] -74.7% | [5] 12.7% | [6] -8.6%

Cc1ccc(S(=O)(=O)C(C#N)CCC(=O)c2ccc(Cl)cc2)cc1 (stereo not given)
inactive: [1] 6.25% | [2] 3.55% | [3] 6.75% | [4] 9.45% | [5] 10.2% | [6] 17.6%

CCOC(=O)CCC(NC(=O)c1ccc(NCc2nc3c([nH]2)c(=O)n(C)c(=O)n3C)cc1)C(=O)OCC (stereo not given)
inactive: [1] 1.95% | [2] 13.3% | [3] 13.6% | [4] 2.6% | [5] -8.75% | [6] 14.4%

COc1c(-c2ccc(F)cc2)oc2c(CC(=O)O)cccc2c1=O
inactive: [1] -0.35% | [2] -19.2% | [3] -27.1% | [4] 3.2% | [5] -7.6% | [6] -26.5%

CC1Cc2cc(O)ccc2C2[C@@H]1C1CC[C@H](O)[C@@]1(C)C[C@@H]2O[N+](=O)[O-] (stereo not given in full)
active: [6] 83%
inactive: [1] 18.5% | [2] 19.7% | [3] 55.8% | [4] 47.3% | [5] 60.9%

CCN(CC)c1ccc(N=C2C=CC(=O)C(NC(C)=O)=C2)c(C)c1
inactive: [1] -13.2% | [2] -24.8% | [3] 29.2% | [4] -8.15% | [5] 14.1% | [6] 13.3%

CC1(C)C=CC(=NO)C=C1
inactive: [1] -4.65% | [2] 2.65% | [3] -5.95% | [4] 6.45% | [5] 8.4% | [6] 6.7%
